Measurements: PubChem BioAssay (EPA / NIEHS)
Results filed as inconclusive are left out. The source made the active and inactive calls. The calls were made as follows: active = hit-call score of the fitted dose curve at least 0.9, where 1 is the maximum; inconclusive = response in the unintended direction; inactive = score below 0.9.

Assay: ACEA_ER_AUC_viability: ACEA Biosciences xCELLigence Real-Time Cell Analysis on Estrogen Receptor Agonism for Viability (AID 2283782);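 also: continuous compound exposure with impedance area under curve over 80 h; hit means loss of impedance signal meaning reduced cell growth or viability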
In short: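 T47D cells preconditioned in phenol red-free RPMI with charcoal-stripped FBS, then dosed with 8-point 1:4 series from 100 uM (up to 0.5% DMSO). Impedance monitored up to ~80 h; area-under-curve loss versus DMSO taken as viability.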

**Q.** For `CCCCC/C=C\C/C=C\CCCCCCCC(=O)OC`, which AC50 is on record?
**A.** 65.3 µM (active)

**Q.** With `C1CN(SSN2CCOCC2)CCO1` as the molecule, how does the AC50 read?
**A.** 82.4 µM (active)

**Q.** Which outcome does the source give for `COc1ccc2nc(N)sc2c1` here?
**A.** inactive

**Q.** Which outcome does the source give for `O=C1CCCC1` here?
**A.** inactive

**Q.** Which outcome does the source give for `Cc1ccc([N+](=O)[O-])cc1S(=O)(=O)O` here?
**A.** inactive

**Q.** For `Cc1ccc(N)c([N+](=O)[O-])c1`, which outcome is on record?
**A.** inactive

**Q.** For `Cn1c([N+](=O)[O-])cnc1COC(N)=O`, which outcome is on record?
**A.** inactive

**Q.** With `C[Si](C)(CCCN)O[Si](C)(C)CCCN` as the molecule, how does the AC50 read?
**A.** 55.9 µM (active)

**Q.** With `CC(=O)OC1C2(C)CCC(C2)C1(C)C` (stereo not drawn) as the molecule, how does the outcome read?
**A.** inactive

**Q.** With `O=C(C(Cl)Cl)N1CCOC12CCCCC2` as the molecule, how does the AC50 read?
**A.** 14.5 µM (active)

**Q.** With `C=CC(=O)OCCOC(=O)C=C` as the molecule, how does the AC50 read?
**A.** 32.3 µM (active)

**Q.** For `C=C[C@](C)(O)CC[C@@H]1[C@@]2(C)CCCC(C)(C)[C@@H]2CC[C@@]1(C)O`, which AC50 is on record?
**A.** 37.6 µM (active)

**Q.** For `S=C(NC1CCCCC1)NC1CCCCC1`, which outcome is on record?
**A.** inactive

**Q.** For `CCCCCCCCCCCCCCCC(=O)OCC`, which outcome is on record?
**A.** inactive

**Q.** With `CCCCCCOC(=O)C(C)CC` (stereo not drawn) as the molecule, how does the AC50 read?
**A.** 66.7 µM (active)

**Q.** For `OC1CCCCCCCCCCC1`, which outcome is on record?
**A.** inactive

**Q.** For `CC=CCO`, which outcome is on record?
**A.** inactive

**Q.** With `O=C1C(N(CO)C(=O)NCO)N(CO)C(=O)N1CO` (stereo not drawn) as the molecule, how does the outcome read?
**A.** inactive

**Q.** Which outcome does the source give for `Cc1cc(C)c(C(=O)O)c(C)c1` here?
**A.** inactive

**Q.** With `CC(C)(C)C1CCCCC1=O` (stereo not drawn) as the molecule, how does the AC50 read?
**A.** 24.8 µM (active)

**Q.** With `Nc1ccc(N=Nc2ccccc2)c(N)n1` as the molecule, how does the outcome read?
**A.** inactive

**Q.** Which outcome does the source give for `Cc1cccc(C(=O)O)c1` here?
**A.** inactive

**Q.** Which outcome does the source give for `O=C1CCCC(=O)O1` here?
**A.** inactive

**Q.** With `OCCc1ccncc1` as the molecule, how does the outcome read?
**A.** inactive

**Q.** With `CC1=CC[C@H]2C[C@@H]1C2(C)C` as the molecule, how does the outcome read?
**A.** inactive

**Q.** For `C=CCCCCCCCCC(=O)OCCCC`, which AC50 is on record?
**A.** 50 µM (active)

**Q.** Which outcome does the source give for `CCCCC(CC)CCC(CC(C)C)OS(=O)(=O)O` (stereo not drawn) here?
**A.** inactive

**Q.** For `CN(C)c1ccc(C(=N)c2ccc(N(C)C)cc2)cc1`, which AC50 is on record?
**A.** 32.3 µM (active)

**Q.** Which outcome does the source give for `CCN(CCC#N)c1ccc(N=Nc2c(Cl)cc([N+](=O)[O-])cc2Cl)cc1` here?
**A.** inactive

**Q.** For `CC(C)=CCC/C(C)=C\C#N`, which outcome is on record?
**A.** inactive

**Q.** With `CCOC(=O)CC` as the molecule, how does the outcome read?
**A.** inactive

**Q.** Which outcome does the source give for `CC(=O)C=CC1C(C)=CCC(C)C1(C)C` (stereo not drawn) here?
**A.** inactive

**Q.** Which outcome does the source give for `CCCCCCCOC(=O)CCC` here?
**A.** inactive
